Laboratory results reported in PubChem BioAssay (NCI).
Compounds without any hit were thinned out: in the full panel of roughly 79,000, 15% have a hit. Activity calls are given as the source filed them. Rule as the data show it: active = growth inhibition above about 70%; inactive = the rest.

How the values were obtained:
[1] = NCI Yeast Anticancer Drug Screen. Data for the rad52 strain (AID 147);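 also: 0% = growth of vehicle-treated control cultures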; conditions: S. cerevisiae rad52 mutant growth inhibition, hits give high values
In short: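 Measured: yeast growth inhibition. System: strain with a defined DNA damage repair alteration. Reference: vehicle-treated control cultures.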

[2] = NCI Yeast Anticancer Drug Screen. Data for the wt1 strain (AID 149);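 also: 0% = growth of vehicle-treated wt1 cultures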; conditions: S. cerevisiae wt1 strain (SPY 50644) growth inhibition, hits give high values
In short: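 Growth inhibition read against vehicle controls after compound exposure of the wt1 yeast strain.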

[3] = NCI Yeast Anticancer Drug Screen. Data for the rad50EPP+ strain (AID 151);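 also: 0% = growth of vehicle-treated control cultures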; conditions: S. cerevisiae rad50 mutant strain, hits give high values
In short: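 One strain with a rad50 alteration (rad50EPP+) was compound-treated, its growth then compared to that of vehicle controls.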

[4] = NCI Yeast Anticancer Drug Screen. Data for the mgt1 strain (AID 153); conditions: S. cerevisiae mgt1 mutant growth inhibition, hits give high values
In short: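 After exposure of the mgt1 yeast mutant to compound, growth was measured and reported as inhibition compared with vehicle controls.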

[5] = NCI Yeast Anticancer Drug Screen. Data for the rad50 strain (AID 155);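 also: 0% = growth of vehicle-only cultures of the same strain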; conditions: S. cerevisiae rad50 strain growth inhibition, hits give high values
In short: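 Readout: growth inhibition relative to vehicle-treated cultures. Compound exposure was carried out in a genetically defined yeast strain deficient in DNA damage repair.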

[6] = NCI Yeast Anticancer Drug Screen. Data for the mec2-1 strain (AID 157); conditions: S. cerevisiae mec2-1 strain, hits give high values
In short: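 Test agents were screened against the mec2-1 yeast strain, with defined DNA repair or cell cycle alteration. Growth was scored as inhibition against vehicle-only controls.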

[7] = NCI Yeast Anticancer Drug Screen. Data for the rad14 strain (AID 159);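 also: 0% = growth of vehicle-treated control cultures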; conditions: S. cerevisiae rad14 strain growth inhibition, hits give high values
In short: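 Growth inhibition vs vehicle controls; genetically altered yeast strain (DNA damage repair defect) treated with test compounds.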

[8] = NCI Yeast Anticancer Drug Screen. Data for the sgs1 mgt1 strain (AID 161);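 also: 0% = growth of cultures given vehicle only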; conditions: S. cerevisiae sgs1 mgt1 strain, hits give high values
In short: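 Test agents were incubated with a DNA-repair-mutant yeast strain. Growth was then read and compared against vehicle-treated controls.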

[9] = NCI Yeast Anticancer Drug Screen. Data for the CLN2oe strain (AID 163);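 also: 0% = growth of vehicle-only control cultures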; conditions: S. cerevisiae CLN2oe strain, hits give high values
In short: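 Here, growth inhibition in a cell-cycle-altered yeast strain after compound exposure was quantified against vehicle control growth.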

[10] = NCI Yeast Anticancer Drug Screen. Data for the cln2 rad14 strain (AID 165);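 also: 0% = growth equal to vehicle treated cultures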; conditions: S. cerevisiae cln2 rad14 strain, hits give high values
In short: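 Growth of compound-exposed yeast (cln2 rad14 genotype) measured and expressed as inhibition relative to vehicle.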

[11] = NCI Yeast Anticancer Drug Screen. Data for the bub3 strain (AID 167); conditions: S. cerevisiae bub3 mutant strain, hits give high values
In short: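 Readout: yeast growth inhibition, expressed relative to vehicle-only wells. The test organism is a mutant strain from a panel with lesions in DNA repair or checkpoint genes.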

[12] = NCI Yeast Anticancer Drug Screen. Data for the wt2 strain (AID 169);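 also: 0% = growth of vehicle-treated yeast cultures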; conditions: S. cerevisiae wt2 strain growth inhibition, hits give high values
In short: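 Genetically defined yeast strains from a DNA-repair/cell-cycle panel were used. Compound-exposed yeast growth was measured, and the inhibition was calculated relative to vehicle treatment.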

[13] = NCI Yeast Anticancer Drug Screen. Data for the mlh1 strain (AID 171);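 also: 0% = growth of vehicle-treated control cultures of the same strain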; conditions: S. cerevisiae mlh1 strain growth inhibition, hits give high values
In short: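 Here the genetically defined yeast mutant is grown with each compound, and the extent to which its growth falls below that of vehicle-exposed cells is reported.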

[14] = NCI Yeast Anticancer Drug Screen. Data for the sgs1 strain (AID 173);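 also: 0% = growth of vehicle-only control cultures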; conditions: S. cerevisiae sgs1 mutant, hits give high values
In short: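 Relative growth inhibition, referenced to vehicle, was determined in a yeast strain with a defined alteration affecting DNA damage repair or cell cycle control after compound exposure.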

[15] = NCI Yeast Anticancer Drug Screen. Data for the mlh1 rad18 strain (AID 175); conditions: S. cerevisiae mlh1 rad18 strain growth inhibition, hits give high values
In short: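 In this whole-cell yeast screen, a strain with altered DNA damage repair is challenged with compound, and its growth is measured against matched vehicle-treated controls.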

[16] = NCI Yeast Anticancer Drug Screen. Data for the rad18 strain (AID 177); conditions: S. cerevisiae rad18 mutant growth inhibition, hits give high values
In short: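 Screen uses a yeast strain with a defined lesion in DNA damage repair; compound effect is read as loss of growth compared to untreated vehicle cultures.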

[17] = at 5.0 µM (retest, dose inferred, filed as 0.5)
[18] = at 50.0 µM (retest, dose inferred, filed as 5.0)

Measured: growth inhibition

CCN(CC)CCC(=O)c1ccc(Oc2ccc(F)cc2)cc1
inactive: [1]; at 1.2 µM -23% | [1]; at 3.7 µM -26% | [1]; at 11.0 µM -40% | [1]; at 33.0 µM 8% | [2]; at 1.2 µM -11% | [2]; at 3.7 µM 23% | [2]; at 11.0 µM 21% | [2]; at 33.0 µM -5% | [3]; at 1.2 µM -9% | [3]; at 3.7 µM -30% | [3]; at 11.0 µM 9% | [3]; at 33.0 µM 36% | [4]; at 1.2 µM 49% | [4]; at 3.7 µM 59% | [5]; at 1.2 µM -5% | [5]; at 3.7 µM -21% | [5]; [17] 46% | [5]; at 11.0 µM -17% | [5]; at 33.0 µM 2% | [5]; at 50.0 µM 57% | [6]; at 1.2 µM 17% | [6]; at 3.7 µM 35% | [6]; [17] 41% | [6]; at 11.0 µM 42% | [6]; at 33.0 µM 52% | [6]; at 50.0 µM 44.5% | [7]; at 1.2 µM 5% | [7]; at 3.7 µM 39% | [7]; at 11.0 µM 51% | [8]; [17] 62% | [8]; [18] 66% | [9]; at 1.2 µM 10% | [9]; at 3.7 µM 17% | [9]; at 11.0 µM 35% | [9]; at 33.0 µM 54% | [9]; at 100.0 µM 68% | [10]; [17] 21% | [10]; [18] 3% | [10]; at 50.0 µM 32.9% | [11]; at 1.2 µM 35% | [11]; at 3.7 µM 46% | [11]; [17] 55% | [11]; at 11.0 µM 58% | [11]; [18] 47% | [11]; at 50.0 µM 69.6% | [12]; at 1.2 µM 17% | [12]; at 3.7 µM 21% | [12]; at 11.0 µM 41% | [13]; at 1.2 µM 34% | [13]; at 3.7 µM 37% | [13]; at 11.0 µM 58% | [14]; at 1.2 µM -12% | [14]; at 3.7 µM -2% | [14]; at 11.0 µM 11% | [14]; at 33.0 µM 59% | [15]; [17] 65% | [15]; at 50.0 µM 47.5% | [16]; at 1.2 µM 4% | [16]; at 3.7 µM 26% | [16]; at 11.0 µM 27% | [16]; at 33.0 µM 52%
active: [1]; at 100.0 µM 83% | [2]; at 100.0 µM 80% | [3]; at 100.0 µM 93% | [4]; at 11.0 µM 76% | [4]; at 33.0 µM 92% | [4]; at 100.0 µM 94% | [5]; [18] 82% | [5]; at 100.0 µM 87% | [6]; [18] 87% | [6]; at 100.0 µM 95% | [7]; at 33.0 µM 79% | [7]; at 100.0 µM 81% | [8]; at 50.0 µM 76.5% | [11]; at 33.0 µM 83% | [11]; at 100.0 µM 97% | [12]; at 33.0 µM 71% | [12]; at 100.0 µM 80% | [13]; at 33.0 µM 73% | [13]; at 100.0 µM 83% | [14]; at 100.0 µM 96% | [15]; [18] 93% | [16]; at 100.0 µM 96%

CNC1C(OC2C(OC3C(O)C(O)C(N=C(N)N)C(O)C3N=C(N)N)OC(C)C2(O)CO)OC(CO)C(O)C1O (stereo unspecified)
active: [5]; at 50.0 µM 91.3% | [6]; at 50.0 µM 93.5% | [8]; at 50.0 µM 91.8% | [10]; at 50.0 µM 81.8% | [11]; at 50.0 µM 93.5% | [15]; at 50.0 µM 93.1%
inactive: [1]; at 1.2 µM -3% | [1]; at 3.7 µM 1% | [1]; at 11.0 µM 2% | [1]; at 33.0 µM 28% | [1]; at 100.0 µM -7% | [2]; at 1.2 µM 4% | [2]; at 3.7 µM -4% | [2]; at 11.0 µM -4% | [2]; at 33.0 µM 10% | [2]; at 100.0 µM -4% | [3]; at 1.2 µM -2% | [3]; at 3.7 µM 4% | [3]; at 11.0 µM -2% | [3]; at 33.0 µM -3% | [3]; at 100.0 µM -10% | [4]; at 1.2 µM 0% | [4]; at 3.7 µM 7% | [4]; at 11.0 µM -6% | [4]; at 33.0 µM 17% | [4]; at 100.0 µM -9% | [5]; at 1.2 µM -2% | [5]; at 3.7 µM 7% | [5]; [17] -19% | [5]; at 11.0 µM 4% | [5]; at 33.0 µM 31% | [5]; [18] -6% | [5]; at 100.0 µM -11% | [6]; at 1.2 µM -2% | [6]; at 3.7 µM -1% | [6]; [17] -15% | [6]; at 11.0 µM -3% | [6]; at 33.0 µM 10% | [6]; [18] 19% | [6]; at 100.0 µM -3% | [7]; at 1.2 µM -2% | [7]; at 3.7 µM 4% | [7]; at 11.0 µM -2% | [7]; at 33.0 µM 32% | [7]; at 100.0 µM -9% | [8]; [17] 19% | [8]; [18] -6% | [9]; at 1.2 µM -7% | [9]; at 3.7 µM -6% | [9]; at 11.0 µM -2% | [9]; at 33.0 µM 16% | [9]; at 100.0 µM -12% | [10]; [17] 11% | [10]; [18] 59% | [11]; at 1.2 µM -2% | [11]; at 3.7 µM -1% | [11]; [17] 5% | [11]; at 11.0 µM 12% | [11]; at 33.0 µM 45% | [11]; [18] 2% | [11]; at 100.0 µM -9% | [12]; at 1.2 µM -3% | [12]; at 3.7 µM 0% | [12]; at 11.0 µM -1% | [12]; at 33.0 µM 34% | [12]; at 100.0 µM -6% | [13]; at 1.2 µM -2% | [13]; at 3.7 µM -4% | [13]; at 11.0 µM 2% | [13]; at 33.0 µM 11% | [13]; at 100.0 µM 10% | [15]; [17] 12% | [15]; [18] 7%
